Experimental data as given in PubChem BioAssay AID709 (SRMLSC, 2007).
About 3,600 (5.5%) of roughly 65,000 compounds were called active.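 How the source made its calls: active means at 10 µM, mean starting fluorescence two-fold or more over control wells; inactive means the rest.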 For the sample, actives were picked, then their nearest neighbours and some compounds at random.

Assay: intrinsic fluorescence of library compounds, ex339/em460 – biochemical, MLSMR library, data from DPM-DC assay, artefact control, profiling panel (AID 709);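 further: signal is the first read of a kinetic run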
Settings: compound autofluorescence, ex339/em460 nm, NADH buffer; at 10 µM; stronger effect = higher value; 1 = no-compound wells, NADH background

Row | SMILES | fluorescence fold increase
1 | Cc1nc2nc(COc3ccccc3)[nH]n2c(=O)c1C | 1.17 (inactive)
2 | CC(C)(C)NC(=O)C(c1ccco1)N(Cc1ccc2c(c1)OCO2)C(=O)Cn1nnc2ccccc21 (stereo not given) | 1.1 (inactive)
3 | O=C(CS(=O)(=O)Cc1ccccc1)Nc1cccnc1 | 1.1 (inactive)
4 | COC(=O)C(CC(=O)Nc1cc(C)ccc1C)Nc1ccccc1OC (stereo not given) | 1.02 (inactive)
5 | Cc1cccc(-n2c(N)cc(=O)nc2SC(C)C(=O)NC2CCCCC2)c1 (stereo not given) | 1.06 (inactive)
6 | CCOc1ccccc1C1C(C(=O)OC)=CN(C)C=C1C(=O)OC | 4.81 (active)
7 | Cc1cccn2c(=O)c3cc(C#N)c(=NC(=O)c4cccnc4)n(CC4CCCO4)c3nc12 (stereo not given) | 2.38 (active)
8 | COc1ccc(-c2cc(C(=O)NC(C(=O)O)C(C)C)c(C)o2)cc1OC (stereo not given) | 1.05 (inactive)
9 | Cc1nc(NC(=O)C23CCC(C)(C(=O)O2)C3(C)C)sc1C (stereo not given) | 1.02 (inactive)
10 | O=C(Oc1cccnc1)c1cc2ccccc2oc1=O | 1.24 (inactive)
11 | COCCCNC(=O)c1ccc2c(c1)ncn2-c1ccccc1OC | 1.07 (inactive)
12 | CCOC(=O)C1=C(C)N=c2s/c(=C\C(=O)OC)c(=O)n2C1c1ccc(OC)cc1 (stereo not given) | 1.08 (inactive)
13 | O=C(CSc1nnc(-c2ccccn2)n1-c1ccccc1)Nc1ccc2c(c1)OCO2 | 1.08 (inactive)
14 | O=C1CC(c2cccc(F)c2)C2=C(CCCC2=O)N1 (stereo not given) | 1.17 (inactive)
15 | Fc1ccc(-c2ccc(-c3nn4c(-c5ccco5)nnc4s3)o2)cc1 | 1.49 (inactive)
16 | COc1ccccc1N1CCN(Cc2ccc(OC)c3ccccc23)CC1 | 1.12 (inactive)
17 | Cc1cc(NC(=O)c2cccc(N3C(=O)CCC3=O)c2)no1 | 1.09 (inactive)
18 | Cc1ccc(CCn2c3c(c4ccccc42)CN(C)CC3)cn1 | 1.12 (inactive)
19 | Nc1ccc(-c2nnc(-c3ccc(-c4ccccc4)cc3)o2)cc1 | 3.89 (active)
20 | O=C(Cn1c(=S)nc2ccccn21)N1CCc2ccccc2C1 | 1.17 (inactive)

Row | SMILES | fluorescence fold increase
21 | COc1ccc(OC)c(CNC(=O)CCc2nc(-c3cccs3)no2)c1 | 1.09 (inactive)
22 | O=c1c(-c2ccc3c(c2)OCCO3)c(C(F)(F)F)oc2cc(O)cc(O)c12 | 1.07 (inactive)
23 | COc1ccc(CN2CC(C(=O)NCCN3CCN(c4ccccc4F)CC3)CC2=O)cc1 (stereo not given) | 1.08 (inactive)
24 | CC(=O)Nc1cc2ccc(OC(C)=O)cc2oc1=O | 2.1 (active)
25 | Cc1ccc(C(=O)Nc2nnc(-c3ccncc3)s2)o1 | 2.14 (active)
26 | N#Cc1c2c(c(-c3ccccc3)[nH]c1=O)CCCC2 | 1.02 (inactive)
27 | CC1Cc2cc(/C(O)=C3\C(=O)C(=O)N(CCN4CCOCC4)C3c3ccccc3F)ccc2O1 (stereo not given) | 1.11 (inactive)
28 | CC(=NCC1CCCO1)c1c(O)[nH]c(=O)[nH]c1=O (stereo not given) | 1.14 (inactive)
29 | COc1ccc(-c2nc(CS(=O)CC(=O)NCc3ccccn3)c(C)o2)cc1 (stereo not given) | 1 (inactive)
30 | O=C(CN1C(=O)CCC1=O)Nc1ccc(S(=O)(=O)N2CCOCC2)cc1 | 1.15 (inactive)
31 | O=C(COc1ccccc1F)NC1CC1 | 1.01 (inactive)
32 | COc1ccc(C2CC(=O)C=C(NCC3CCCO3)C2)cc1 (stereo not given) | 1.07 (inactive)
33 | Cc1nn(Cc2ccccc2)c(Cl)c1C(=O)OC1CCOC1=O (stereo not given) | 1.07 (inactive)
34 | Cc1ccc2cc3cc(C(=O)N4CCCCCC4)oc3nc2c1 | 3.22 (active)
35 | Cc1ccc2c(c1)sc1ncc(NC(=O)c3ccccc3)c(=O)n12 | 2.43 (active)
36 | CCCn1c(O)c(CN2CCCC(C)C2)c(C)c(C#N)c1=O (stereo not given) | 1.26 (inactive)
37 | Fc1cc(F)c2nc(N3CCOCC3)sc2c1 | 1.07 (inactive)
38 | CC(C)C(=O)N1c2ccccc2NC2=C(C(=O)CCC2)C1c1ccc(N(C)C)cc1 (stereo not given) | 1.05 (inactive)
39 | O=C(CC1N=C2c3ccccc3N=C(SCc3ccccc3Cl)N2C1=O)NCc1ccco1 (stereo not given) | 1.58 (inactive)
40 | O=C(NCc1ccco1)C1CCCN(S(=O)(=O)c2cnc[nH]2)C1 (stereo not given) | 1.08 (inactive)

Row | SMILES | fluorescence fold increase
41 | O=C(Nc1ccc(NC(=O)c2cccs2)cn1)c1ccco1 | 1.08 (inactive)
42 | COc1ccc(-c2nc(-c3ccccc3)no2)c(OC)c1 | 1.12 (inactive)
43 | CCCOC(=O)c1cc2ccccc2oc1=O | 1.51 (inactive)
44 | Cc1ccc(C)c(NC(=O)C2CCCN2C(=O)OC(C)(C)C)c1 (stereo not given) | 1.17 (inactive)
45 | Cc1ccc(OCc2nc(C#N)c(N3CCCC3)o2)cc1 | 1.03 (inactive)
46 | CC(C)NC(=O)CCCn1c(=S)[nH]c2cc3c(cc2c1=O)OCO3 | 1.07 (inactive)
47 | O=C(CCN1C(=O)c2ccccc2C1=O)NCCN1CCOCC1 | 1.02 (inactive)
48 | COc1cccc(-n2cc(C(=O)O)c3ccccc3c2=O)c1 | 1.36 (inactive)
49 | Cc1cc(NC(=O)CSCc2nc(-c3cccc(Cl)c3)oc2C)no1 | 1.06 (inactive)
50 | COc1ccc(CC(=O)Nc2ccc(-c3nnc(-c4ccc(C)cc4)o3)cc2)cc1 | 2.89 (active)
51 | Cc1nc(N2CCN(c3ncccn3)CC2)c2oc3ccccc3c2n1 | 1.16 (inactive)
52 | COc1ccc(CCNC(=O)C2CCN(c3nn4c(=O)cc(C)nc4s3)CC2)cc1OC | 1.05 (inactive)
53 | CCOC(=O)c1c(NC(=O)c2ccc(Br)o2)sc2c1CCCC2 | 2.17 (active)
54 | CC(=O)O[C@]1(C(C)=O)CC[C@H]2[C@@H]3C=C(C)C4=CC(=O)CC[C@]4(C)[C@H]3CC[C@@]21C | 1 (inactive)
55 | Cc1ccc(C(=O)COc2cccc(NC(=O)c3ccco3)c2)cc1 | 1.18 (inactive)
56 | CSc1ccc(-c2c(C#N)c(N)nc3c2c(C)nn3-c2ccccc2)cc1 | 3.9 (active)
57 | CCOc1cc(NC(=O)c2ccco2)c(OCC)cc1NC(=O)COc1ccccc1 | 3.91 (active)
58 | CCc1ccc(NC(=O)CSc2nnc(-c3cnccn3)n2Cc2ccco2)cc1 | 1.06 (inactive)
59 | CCOc1ccc2[nH]c(=O)c(CN(CCCO)C(C)=O)cc2c1 | 3.27 (active)
60 | O=C(NCc1ccco1)c1cccn2c(=O)c3cc(Br)ccc3nc12 | 2.53 (active)
